Laboratory results: PubChem BioAssay AID1159580 (chemical genetic matrix, 2015)
Screen size: about 5,500 compounds; about 2,000 (36%) were called active. Not shown: some 18% with an inconclusive outcome. Cut-off read from the data, not from the text of the source: active = normalized growth mostly below about 0.91 (no sharp cut-off); inconclusive = no clear call, values can overlap the other calls; inactive = mostly above about 0.92. Some of the results follow.

Assay: chemical genetic growth profiling, strain panel (AID 1159580);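 note: tested at 20 µM; growth read once vehicle control cultures reached saturation at 30 °C; 1 = growth at the plate median or of vehicle wells; lower values mean less growth of the strain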
Details: S. cerevisiae deletion strains, growth OD

Measured: normalized growth

CC(=O)O[C@@H]1c2c(ccc3ccc(=O)oc23)OC(C)(C)[C@@H]1OC(=O)CC(C)C
active: locus YDR137W, strain rgp1, hits give low values 0.796 | locus YDR392W, strain spt3, hits give low values 0.591 | locus YLR262C, strain YPT6 (second series), hits give low values 0.794 | locus YNL071W, strain lat1, hits give low values 0.882
inactive: locus YAL021C, strain ccr4, hits give low values 1.03 | locus YAL026C, strain drs2, hits give low values 0.993 | locus YAL030W, strain snc1, hits give low values 1 | locus YBL061C, strain skt5, hits give low values 0.992 | locus YBR009C, strain hhf1, hits give low values 1.05 | locus YBR021W, strain FUR4, hits give low values 1.02 | locus YBR023C, strain chs3, hits give low values 0.991 | locus YBR171W, strain sec66, hits give low values 0.974 | locus YBR229C, strain ROT2, hits give low values 0.993 | locus YBR231C, strain swc5, hits give low values 1 | locus YBR279W, strain paf1, hits give low values 1.02 | locus YCL011C, strain gbp2, hits give low values 1.01 | locus YCL016C, strain dcc1, hits give low values 1 | locus YCL029C, strain bik1, hits give low values 1.03 | locus YCL061C, strain MRC1, hits give low values 1 | locus YCL069W, strain vba3, hits give low values 1.01 | locus YCR088W, strain abp1, hits give low values 0.997 | locus YDL005C, strain med2, hits give low values 0.995 | locus YDL035C, strain GPR1, hits give low values 1.01 | locus YDL040C, strain nat1, hits give low values 1.01 | locus YDL074C, strain BRE1, hits give low values 1.01 | locus YDL101C, strain DUN1, hits give low values 1 | locus YDL134C, strain PPH21, hits give low values 0.977 | locus YDL185W, strain tfp1, hits give low values 1.03 | locus YDL192W, strain arf1, hits give low values 1 | locus YDR001C, strain nth1, hits give low values 1.01 | locus YDR069C, strain doa4, hits give low values 1 | locus YDR101C, strain arx1, hits give low values 1.05 | locus YDR159W, strain sac3, hits give low values 0.974 | locus YDR162C, strain NBP2, hits give low values 0.976 | locus YDR195W, strain ref2 1.07 | locus YDR297W, strain sur2, hits give low values 0.994 | locus YDR318W, strain mcm21, hits give low values 0.978 | locus YDR334W, strain swr1, hits give low values 1.01 | locus YDR335W, strain msn5, hits give low values 1.02 | locus YDR388W, hits give low values 1.01 | locus YDR502C, strain sam2, hits give low values 1 | locus YEL003W, strain gim4, hits give low values 1.02 | locus YEL037C, strain rad23, hits give low values 1.01 | locus YEL061C, strain CIN8 (second series), hits give low values 1.01 | locus YEL061C, strain CIN8, hits give low values 0.978 | locus YER015W, strain faa2, hits give low values 1.01 | locus YER016W, strain bim1, hits give low values 0.995 | locus YER110C, hits give low values 1.03 | locus YER111C, strain swi4, hits give low values 1 | locus YER155C, strain BEM2 (second series), hits give low values 0.972 | locus YER155C, strain BEM2, hits give low values 1 | locus YER167W, strain BCK2, hits give low values 1 | locus YFR010W, strain ubp6, hits give low values 1.03 | locus YGL078C, strain dbp3, hits give low values 1.02 | locus YGL086W, strain mad1, hits give low values 1.03 | locus YGL167C, strain pmr1, hits give low values 0.989 | locus YGL173C, strain kem1, hits give low values 0.987 | locus YGL227W, strain vid30, hits give low values 1 | locus YGL240W, strain doc1, hits give low values 1.02 | locus YGL248W, strain PDE1, hits give low values 0.994 | locus YGL253W, strain hxk2, hits give low values 0.986 | locus YGR078C, strain PAC10, hits give low values 1 | locus YGR135W, strain pre9, hits give low values 1 | locus YGR252W, strain gcn5, hits give low values 1 | locus YHR013C, strain ard1, hits give low values 1.01 | locus YHR027C, strain rpn1, hits give low values 0.999 | locus YHR030C, strain SLT2, hits give low values 0.988 | locus YHR079C, strain IRE1 (second series), hits give low values 1.01 | locus YHR094C, strain hxt1, hits give low values 1.01 | locus YHR129C, strain ARP1, hits give low values 0.993 | locus YHR142W, strain chs7, hits give low values 0.99 | locus YHR200W, strain rpn10, hits give low values 1.03 | locus YIL066C, strain RNR3, hits give low values 0.982 | locus YIL073C, strain SPO22, hits give low values 1.01 | locus YIL125W, strain kgd1, hits give low values 1.02 | locus YIR030C, strain dcg1, hits give low values 1 | locus YJL092W, strain hpr5, hits give low values 0.998 | locus YJL095W, strain BCK1 (second series), hits give low values 0.995 | locus YJL095W, strain BCK1, hits give low values 0.94 | locus YJL115W, strain asf1, hits give low values 1.01 | locus YJL129C, strain trk1, hits give low values 0.918 | locus YJL134W, strain LCB3, hits give low values 0.994 | locus YJL154C, strain vps35, hits give low values 1.01 | locus YJL164C, strain tpk1, hits give low values 1.02 | locus YJL166W, strain qcr8, hits give low values 0.961 | locus YJL168C, strain set2, hits give low values 1.02 | locus YJL187C, strain SWE1 (second series), hits give low values 1 | locus YJL187C, strain SWE1, hits give low values 0.996 | locus YJR043C, strain POL32, hits give low values 1.03 | locus YKL009W, strain mrt4, hits give low values 1.01 | locus YKL068W, hits give low values 0.996 | locus YKL085W, strain MDH1 (second series), hits give low values 0.988 | locus YKL085W, strain MDH1, hits give low values 0.988 | locus YKL160W, strain elf1, hits give low values 0.928 | locus YKL190W, strain CNB1, hits give low values 0.989 | locus YKR001C, strain vps1, hits give low values 1.01 | locus YKR026C, strain gcn3, hits give low values 0.998 | locus YKR091W, strain srl3, hits give low values 0.997 | locus YLL001W, strain dnm1, hits give low values 0.957 | locus YLL026W, hits give low values 1 | locus YLL041C, strain sdh2, hits give low values 1 | locus YLR027C, strain aat2, hits give low values 0.999 | locus YLR039C, strain RIC1, hits give low values 0.921 | locus YLR058C, strain SHM2, hits give low values 0.982 | locus YLR102C, strain apc9, hits give low values 1.01 | locus YLR221C, strain rsa3, hits give low values 0.979 | locus YLR258W, strain gsy2, hits give low values 1.01 | locus YLR262C, strain YPT6, hits give low values 0.889 | locus YLR268W, strain sec22, hits give low values 1.03 | locus YLR320W, strain mms22, hits give low values 0.918 | locus YLR330W, strain CHS5, hits give low values 1 | locus YLR342W, strain FKS1 (second series), hits give low values 1 | locus YLR342W, strain FKS1, hits give low values 0.98 | locus YLR357W, strain rsc2, hits give low values 1.07 | locus YLR370C, strain arc18, hits give low values 1 | locus YLR371W, strain rom2, hits give low values 1.02 | locus YLR384C, strain iki3, hits give low values 1.01 | locus YLR418C, strain cdc73, hits give low values 0.947 | locus YML016C, strain PPZ1, hits give low values 0.992 | locus YML032C, strain rad52, hits give low values 0.992 | locus YML120C, strain ndi1, hits give low values 0.989 | locus YML124C, strain tub3, hits give low values 1 | locus YMR058W, strain fet3, hits give low values 1 | locus YMR078C, strain ctf18, hits give low values 1 | locus YMR125W, strain sto1, hits give low values 0.976 | locus YMR129W, hits give low values 1 | locus YMR205C, strain PFK2, hits give low values 0.878 | locus YMR223W, strain ubp8, hits give low values 0.986 | locus YMR231W, strain pep5, hits give low values 1 | locus YMR263W, strain SAP30, hits give low values 0.996 | locus YMR307W, strain GAS1, hits give low values 0.848 | locus YNL067W, strain RPL9B, hits give low values 0.998 | locus YNL209W, strain ssb2, hits give low values 1.01 | locus YNL233W, strain BNI4, hits give low values 1.02 | locus YNL248C, strain rpa49, hits give low values 0.952 | locus YNL250W, strain rad50, hits give low values 1.02 | locus YNL271C, strain bni1, hits give low values 0.999 | locus YNL298W, strain CLA4, hits give low values 1.02 | locus YNL307C, strain MCK1, hits give low values 1.01 | locus YNL322C, strain KRE1 (second series), hits give low values 1.01 | locus YNL322C, strain KRE1, hits give low values 0.995 | locus YNR049C, strain mso1, hits give low values 1.01 | locus YNR052C, strain pop2, hits give low values 1 | locus YOL012C, strain htz1 0.997 | locus YOL147C, strain pex11, hits give low values 1 | locus YOR001W, strain rrp6, hits give low values 1.03 | locus YOR061W, strain CKA2, hits give low values 0.985 | locus YOR069W, strain VPS5, hits give low values 0.992 | locus YOR070C, strain gyp1, hits give low values 1 | locus YOR080W, strain dia2, hits give low values 1.02 | locus YOR083W, strain WHI5, hits give low values 0.949 | locus YOR106W, strain vam3, hits give low values 0.968 | locus YOR136W, strain idh2, hits give low values 1.03 | locus YOR144C, strain elg1, hits give low values 1.01 | locus YOR184W, strain ser1, hits give low values 0.921 | locus YOR265W, strain rbl2, hits give low values 1.01 | locus YOR270C, strain vph1, hits give low values 0.883 | locus YOR290C, strain snf2, hits give low values 1 | locus YOR316C, strain cot1, hits give low values 1.01 | locus YPL051W, strain arl3, hits give low values 0.951 | locus YPL078C, strain atp4, hits give low values 0.93 | locus YPL106C, strain sse1, hits give low values 1.06 | locus YPL240C, strain hsp82, hits give low values 1 | locus YPL241C, strain CIN2, hits give low values 0.973 | locus YPR119W, strain clb2, hits give low values 1 | locus YPR141C, strain kar3, hits give low values 0.994 | locus YPR163C, strain tif3, hits give low values 1.01 | locus YPR167C, strain met16, hits give low values 1.01 | strain wtn01, hits give low values 1.04
